The results in this text go back to PubChem BioAssay AID651658 (Broad Institute, 2012).

Out of some 340,000 compounds screened, about 5,100 (1.5%) were called active. The sample holds actives, similar compounds and a random draw of the others, so the mix is not that of the screen. A number with no mark means an inactive call.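 How the source made its calls: active means mean Tm shift, scaled 0 neutral to 100 positive control, at about 1.3% or above, every replicate too (limit read from the data); inconclusive means no clear call, values can overlap the other calls; inactive means the rest.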

This assay deals with Fibroblast growth factor 22 (Homo sapiens) (UniProt Q9HCT0). The assay is described as follows: FGF22 ligand-induced thermal stabilization – biophysical, thermal shift, single point, FGF22 synaptogenesis inhibitor project, primary screen (AID 651658). The note with it: recombinant FGF22 thermal shift, SYPRO orange fluorescence; at 9.99 µM; active compounds read high; percent of sucrose octasulfate shift, DMSO zero.
Chain of Fibroblast growth factor 22 (Homo sapiens) (Q9HCT0 whole entry, looked up): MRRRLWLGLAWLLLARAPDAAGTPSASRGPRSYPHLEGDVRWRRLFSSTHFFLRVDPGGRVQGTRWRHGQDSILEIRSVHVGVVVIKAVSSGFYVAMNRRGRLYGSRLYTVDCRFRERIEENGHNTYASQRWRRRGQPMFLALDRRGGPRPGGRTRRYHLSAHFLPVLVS
Take `COc1ccc(-n2nc(C(=O)NCC(=O)N3CCN(c4ccccc4OC)CC3)c3ccccc3c2=O)c(OC)c1`: the activity (Tm shift, normalised) is -0.112%. Regarding `COc1ccc(C2NC(=O)N(C)C(C)=C2[N+](=O)[O-])cc1` (configuration not stated), the activity (Tm shift, normalised) was 0.013%. The figure for `O=C(c1ccncc1)c1ccc([N+](=O)[O-])cc1` is 43.1% (active). Turning to `CN1c2ccc(-c3cccc(C#N)c3)cc2[C@@H]2[C@@H](CCN2C(=O)C2CCC2)[C@@H]1CO`, the activity (Tm shift, normalised) was -0.466%. The figure for `CCS(=O)(=O)NCC[C@H]1CC[C@@H](NC(=O)Nc2cc(Cl)cc(Cl)c2)[C@@H](CO)O1` is 0.003%; for `O=C(CNC1CCCCC1)NCC1(c2ccccc2)CCCC1` it is 43% (active).

With `COCC(=O)N(C)C[C@H]1Oc2cc(C#C[C@@H](C)O)ccc2S(=O)(=O)N([C@@H](C)CO)C[C@@H]1C`, the activity (Tm shift, normalised) was 0.023%. As for `COc1cccc(NC(=O)N2C[C@@H](O)COC[C@@H]3O[C@@H](CC(=O)NC4CCC4)CC[C@H]32)c1`, the figure is -0.083%; as for `O=C(C[C@H]1CC[C@@H]2[C@H](COC[C@@H](O)CN2Cc2cccc(-c3ccncc3)c2)O1)N1CCOCC1`, 0.256%; as for `CCC(=O)N(C)C[C@H]1Oc2ncc(C#CC(C)C)cc2C(=O)N([C@@H](C)CO)C[C@H]1C`, 0.017%. As for `O=C(COC(=O)Cn1cnc2ccccc21)Nc1cccc2c1C(=O)c1ccccc1C2=O`, the figure is 0.059%; as for `N#CCC(=O)NC1CCC(CC2CCC(NC(=O)CC#N)CC2)CC1` (configuration not stated), -0.185%; as for `COc1ccc2c(c1)CCc1cn3ncc(C#N)c3nc1-2`, -0.072%. Regarding `COc1ccc(OC)c(NC(=O)CSc2nc(-c3ccccc3)cc(=O)[nH]2)c1`, the activity (Tm shift, normalised) was -0.146%. The figure for `COc1ccccc1C(=O)c1ccccc1C(=O)c1ccccc1` is 43.7% (active); for `COc1ccc(NC(=O)Nc2ccc3c(c2)[C@H]2C[C@H](CC(=O)NC4CCCCC4)O[C@H](CO)[C@H]2O3)cc1` it is 0.101%. As for `CCCNC(=O)N1CCC2(CC1)CN(C(=O)CN1CCOCC1)[C@H](CO)c1[nH]c3cc(OC)ccc3c12`, the figure is -0.015%. Turning to `CC(C)NC(=O)N1[C@H](CO)[C@H](c2ccccc2)C12CN(C(=O)Cc1ccccc1)C2`, the activity (Tm shift, normalised) is -0.087%. Consider `COc1ccc2c3c([nH]c2c1)[C@H](CO)N(C(C)=O)CC31CN(S(=O)(=O)c2cccs2)C1`, for which the activity (Tm shift, normalised) is -10.2%.

On to `O=C(C[C@@H]1CC[C@@H]2[C@H](COC[C@H](O)CN2S(=O)(=O)c2ccccc2F)O1)NCc1ccccc1F`, for which the activity (Tm shift, normalised) is -0.237%.

Take `O=C(CN1C(=O)NC2(CCCCCC2)C1=O)NCc1ccc(F)cc1`: the activity (Tm shift, normalised) is 0.013%.

Turning to `Cc1ccc(S(=O)(=O)N(C)C[C@@H]2Oc3c(NC(=O)NC(C)C)cccc3C(=O)N([C@H](C)CO)C[C@H]2C)cc1`, the activity (Tm shift, normalised) is 0.01%.

Consider `O=C(Nc1ccccc1)c1ccccc1Br`, for which the activity (Tm shift, normalised) is -0.119%.

As to `COc1cc(NC(=O)COC(=O)c2cnc(C)cn2)c(C)cc1[N+](=O)[O-]`, the activity (Tm shift, normalised) is 43.3% (active). As for `O=C(CCSc1ccccc1)N1CCN(c2ccccc2F)CC1`, the figure is 0.121%. The figure for `COc1ccc(-n2nc(C(=O)Nc3cc(OC)c(OC)c(OC)c3)c3ccccc3c2=O)c(OC)c1` is 0.293%; for `COc1ccc2c3c([nH]c2c1)[C@H](CO)N(C(=O)C1CCOCC1)CC31CN(S(C)(=O)=O)C1` it is -0.085%. The figure for `O=C(C[C@H]1C[C@@H]2c3cc(NC(=O)Nc4ccc(C(F)(F)F)cc4)ccc3O[C@@H]2[C@@H](CO)O1)NCC1CC1` is 5.86% (active); for `O=C(c1ccc(F)cc1)N1CC2(C1)[C@H](c1ccccc1)[C@@H](CO)N2Cc1ccccn1` it is -0.271%; for `COc1cccc(NC(=O)Nc2ccc(F)cc2)c1` it is 45.2% (active). Take `C[C@@H]1CN([C@H](C)CO)C(=O)c2cc(N(C)C)ccc2O[C@@H](C)CCCCO[C@@H]1CN(C)C(=O)CCCN(C)C`: the activity (Tm shift, normalised) is -0.859%.

Consider `Nc1nonc1-n1nnc(C(=O)N/N=C/c2c[nH]c3ccccc23)c1-c1ccccc1`, for which the activity (Tm shift, normalised) was 0.702%. As for `CC(=O)c1c(C)[nH]c(C(=O)Nc2cc(S(=O)(=O)N(C)C)ccc2C)c1C`, the figure is 43.3% (active); as for `COc1cccc(NC(=O)N2C3CCCC2CC(NC(C)=O)C3)c1` (configuration not stated), 0.301%; as for `C[C@@H]1CCCCO[C@H](CN(C)S(=O)(=O)c2ccccc2)[C@@H](C)CN([C@@H](C)CO)C(=O)c2cc(NS(=O)(=O)c3ccccc3)ccc2O1`, -0.644%. As for `CCN(c1ccccc1)S(=O)(=O)c1ccc(N)cc1`, the figure is -0.161%; as for `COc1cc(Cl)c(C)cc1NC(=O)CN1CCCCCC1`, -0.091%. The figure for `CSc1ccc(/C=N/N2CCN(Cc3ccccc3Cl)CC2)cc1` is 43.3% (active); for `C[C@@H]1CN([C@@H](C)CO)S(=O)(=O)c2ccc(C#CC3(O)CCCC3)cc2O[C@H]1CN(C)C(=O)c1ccncc1` it is -0.043%; for `CCc1ccccc1NC(=O)CN(C)C(=O)c1cc(C2CC2)nn1-c1ccccc1` it is 0.146%. On to `CCCNC(=O)N(C)C[C@@H]1Oc2cc(-c3ccccc3)ccc2S(=O)(=O)N([C@H](C)CO)C[C@H]1C`, for which the activity (Tm shift, normalised) is -0.206%. As for `COc1ccc(CNC(=O)CN2C(=O)c3ccccc3S2(=O)=O)cc1`, the figure is 0.05%; as for `COc1ccccc1-c1cnc2c(c1)C(=O)N([C@@H](C)CO)C[C@H](C)[C@H](CN(C)CC1CCOCC1)O2`, 0.358%. `Cc1cc(N)n(-c2ccc(S(=O)(=O)N3CCCC3)cc2[N+](=O)[O-])n1`: the activity (Tm shift, normalised) was -0.196%. The figure for `Oc1cccc2cc(-c3ccncc3)cnc12` is 43.2% (active); for `CO[C@@H]1CN(C)C(=O)c2cc(NS(=O)(=O)CC(F)(F)F)ccc2OC[C@H](C)N(C)C[C@H]1C` it is -0.229%; for `COc1cccc(NC(=O)C[C@H]2CC[C@@H]3[C@@H](COc4ccc(NC(=O)C5CCOCC5)cc4C(=O)N3C)O2)c1` it is 0.326%. As for `Cc1ccc(OCC(=O)Nc2ccc(N3CCN(C(=O)c4ccco4)CC3)cc2)c(C)c1`, the activity (Tm shift, normalised) is -0.015%. As for `CC(C)(C)N1C(=O)c2c(C(=O)OCc3ccccc3)[nH]c(-c3ccccc3)c2C1=O`, the figure is 2.17% (active); as for `C[C@@H]1CN([C@@H](C)CO)C(=O)c2cc(NC(=O)CCCCCC(=O)Nc3ccccc3N)ccc2O[C@@H](C)CCCCO[C@@H]1CN(C)CC1CCCCC1`, -0.209%. The figure for `C[C@@H]1CN([C@@H](C)CO)C(=O)Cc2cc(NC(=O)Cc3cn(C)c4ccccc34)ccc2O[C@H]1CN(C)Cc1ccc(C(=O)O)cc1` is 0.077%; for `CN1CCN(C(=O)C[C@H]2CC[C@H]3[C@@H](COC[C@H](O)CN3C(=O)c3ccc(F)cc3)O2)CC1` it is 0.268%; for `O=C(CSc1ccccc1F)NC1CCS(=O)(=O)C1` (configuration not stated) it is 43% (active). With `COc1cccc(S(=O)(=O)N2[C@@H]3CNC[C@H]2C3c2ccc(-c3cccc(C(=O)N(C)C)c3)cc2)c1` (some centres not stated), the activity (Tm shift, normalised) is 0.014%. As for `NC(c1ccccc1)c1csc(NC(=O)Nc2cccc(C(F)(F)F)c2)n1` (configuration not stated), the figure is -0.154%. As for `C[C@@H]1CCCCO[C@@H](CN(C)Cc2ccc(C(=O)O)cc2)[C@H](C)CN([C@H](C)CO)C(=O)c2cc(NS(=O)(=O)c3cccs3)ccc2O1`, the figure is -0.274%; as for `CN(c1ccccc1)S(=O)(=O)c1cc(C(=O)OCC(=O)N2CCN(C(=O)c3ccco3)CC2)ccc1Cl`, 43.1% (active); as for `CCCNC(=O)N1CC2(CCN(C(=O)C3CC3)CC2)c2c([nH]c3cc(OC)ccc23)[C@H]1CO`, -0.002%. As to `COCC(=O)N1CC(=O)N2[C@H](CO)[C@@H](c3ccc(-c4ccccc4F)cc3)[C@H]2C1`, the activity (Tm shift, normalised) is -0.341%. As for `O=C(c1ccncc1)N1C[C@H]2[C@@H](c3ccccc31)[C@H](CO)N2C(=O)Nc1ccc(F)cc1`, the figure is -0.662%; as for `O=C(Nc1cccc(Cl)c1)c1cncn1-c1ccc(F)cc1`, 0.242%. As for `CC(C)NC(=O)N1[C@H](CO)[C@@H]2c3ccccc3N(C(=O)Nc3cccc(Cl)c3)C[C@@H]21`, the figure is 0.043%; as for `CCC(=O)N1[C@@H](CO)[C@@H](c2ccc(C3=CCCC3)cc2)C12CN(C(=O)COC)C2`, 0.109%.

For `COCC#Cc1ccc2c(c1)O[C@H](CN(C)CC1CC1)[C@H](C)CN([C@H](C)CO)S2(=O)=O`, the activity (Tm shift, normalised) was 0.379%. The figure for `COC(=O)C[C@@H]1CC[C@@H]2[C@H](COc3ccc(NC(=O)c4cccc(F)c4)cc3C(=O)N2C)O1` is -0.235%; for `COc1cc(C(=O)N2CCN(C/C=C/c3ccccc3)CC2)cc(OC)c1C` it is 0.444%; for `CCS(=O)(=O)N1CCC2(CC1)CN(Cc1ccc3c(c1)OCO3)[C@H](CO)c1[nH]c3cc(OC)ccc3c12` it is 0.042%. For the molecule `CCCc1cn(CC[C@H]2CC[C@@H](NS(=O)(=O)c3ccccc3Cl)[C@@H](CO)O2)nn1`, the activity (Tm shift, normalised) was -0.219%. The figure for `O=C(COC(=O)c1cc(-c2cccs2)nn1-c1ccccc1)Nc1cc([N+](=O)[O-])ccc1Cl` is 43.8% (active); for `COc1ccc2c3c([nH]c2c1)[C@H](CO)N(Cc1ccccc1)CC31CCN(C(=O)c2ccccn2)CC1` it is -0.204%; for `O=C(NCC1CCCO1)/C(=C/c1ccc(Cl)cc1)NC(=O)c1ccccc1` (configuration not stated) it is -0.33%.

Consider `CC(=O)N1[C@@H](CO)[C@@H](c2ccccc2)[C@@H]1CN(C)C(=O)CN1CCOCC1`, for which the activity (Tm shift, normalised) is 0.044%. As for `COc1cc(NC(=O)c2cccs2)ccc1NC(=O)c1ccccc1Cl`, the figure is 1.14%. In the case of `Cc1ccccc1NC(=S)NNC(=O)c1cccc(Br)c1`, the activity (Tm shift, normalised) is 43.6% (active). In the case of `C[C@@H]1CN([C@H](C)CO)C(=O)Cc2cc(NS(=O)(=O)c3cccs3)ccc2O[C@@H]1CN(C)C(=O)Nc1ccc(F)cc1`, the activity (Tm shift, normalised) is 0.051%. The figure for `CN(C)C(=O)c1ccc(-c2ccc([C@@H]3[C@@H](CO)N4CCCCN(CC5CC5)C[C@H]34)cc2)cc1` is -0.109%; for `COc1cccc(S(=O)(=O)N2CC3(CCN(C)CC3)c3c(n(C)c4cc(OC)ccc34)[C@H]2CO)c1` it is 0.01%.
